Experimental findings from PubChem BioAssay (EPA / NIEHS) are described below.

Several values for one entry are separate records, joined by “and”; a condition that tells them apart may be missing. Identical values can stand only once. Activity calls are given as the source filed them. The calls were made as follows: active = hit-call score of the fitted dose curve at least 0.9, where 1 is the maximum; inactive = score below 0.9.

As usually defined, the AC50 is the concentration at which the activity in the assay is half-maximal.

This experiment is described as follows: BSK_SAg_SRB: Viability Assessment in the BioMAP Diversity Plus: SAg Assay (AID 2283096).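 Also: hits may be either gain or loss of signal compared with DMSO.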 Particulars: primary human HUVEC with PBMC. As to the method: BSK_SAg is a cell-based, multiplexed-readout assay that uses umbilical vein endothelium and peripheral blood mononuclear cells, a human vascular primary cell co-culture, with measurements taken at 24 hours after chemical dosing in a 96-well plate.BSK_SAg_SRB is an assay component measured in the BSK_SAg assay. It measures protein content, a form of viability reporter, as detected with absorbance signals by Sulforhodamine staining technology.Data from the assay component BSK_SAg_SRB was analyzed into 1 assay endpoint. This assay endpoint, BSK_SAg_SRB, was analyzed with bidirectional fitting relative to DMSO as the negative control and baseline of activity. Using a type of viability reporter, gain or loss-of-signal activity can be used to understand changes in the signaling. Furthermore, this assay endpoint can be referred to as a primary readout, because this assay has produced multiple assay endpoints where this one serves a signaling function. To generalize the intended target to other relatable targets, this assay endpoint is annotated to the cell morphology intended target family, where the subfamily is cell conformation.
The levels of cell surface (or secreted, indicated by the prefix "s") biomarker endpoints were measured by ELISA. Overt cytotoxicity to cells in confluent adherent cultures (all systems other than the BT system) was assessed by measuring total protein levels using sulforhodamine B (SRB) staining in parallel cultures at the time of biomarker measurements, indicated as SRB endpoints. For proliferation assays for adherent cell types, individual cell types are cultured at sub-confluence and relative cell numbers quantified by SRB staining at time points optimized for each system (48 h: 3C and CASM3C systems; 72 h: BT and HDF3CGF systems; 96 h: SAg system). SRB was performed by staining cells with 0.1% SRB after fixation with 10% TCA and reading wells at 560 nm.Viability and proliferation of PBMC (T cells) was quantified by Alamar Blue reduction for the SAg and BT systems. For PBMC viability (referred to as PBMC Cytotoxicity within the assay endpoint names), cells were plated (75,000/well in a 96-well plate) and then chemical samples added for 1 h before addition of activators, SEB and TSST-1 (20 ng/mL final concentration each). Cells were incubated for 90 h. Then, Alamar Blue (20 uL/well) (Invitrogen, Cat DAL1100) was added for 6 h, and the plates were read with a fluorescence microplate reader at 546/580 nm (excitation/emission). For PBMC proliferation, cells were plated and activated as above but incubated for only 16 h prior to addition of Alamar Blue. Plates were read after 6 h.
For the molecule `O=C1C=CC(=O)C=C1`, the outcome was inactive.

Turning to `CC(C)COP(=O)(OCC(C)C)OCC(C)C`, the result was inactive.

In the case of `Cc1ccc(OP(=O)(Oc2ccc(C)cc2)Oc2ccc(C)cc2)cc1` (tested in a mixture with another compound), the AC50 is 20 µM (active).

As to `CC(C)CCCCCCCOC(=O)c1ccccc1C(=O)OCCCCCCCC(C)C`, the result was inactive.

For the molecule `O=[N+]([O-])c1ccc(Cl)cc1`, the result was inactive.

`CC1(C)[C@H](C(=O)O[C@H](C#N)c2cccc(Oc3ccccc3)c2)[C@@H]1C=C(Br)Br`: the outcome was inactive.

`C=CCN(CC=C)C(=O)C(Cl)Cl`: the outcome was inactive.

With `CCC(C)c1cc([N+](=O)[O-])cc([N+](=O)[O-])c1OC(=O)C=C(C)C` (configuration not stated), the AC50 was 15.3 µM (active).

Regarding `c1ccc(Nc2ccc3ccccc3c2)cc1`, the result was inactive.

In the case of `CC(C)CCCCCCCOP(=O)(Oc1ccccc1)Oc1ccccc1`, the AC50 was 25.9 µM (active).

Consider `O=[N+]([O-])C=Cc1ccccc1`, for which the AC50 is 12.6 µM (active).

Regarding `Nc1ccc(-c2ccc(N)c(N)c2)cc1N`, the result was inactive.

As to `CCc1cc(C)cc(CC)c1-c1c(OC(=O)C(C)(C)C)n2n(c1=O)CCOCC2`, the outcome was inactive.

In the case of `O=C1C(Cl)=C(Cl)C(=O)C(Cl)=C1Cl`, the AC50 was 30.9 µM (active).

In the case of `CC(=O)/C=C/c1ccccc1`, the result was inactive.

Consider `COc1ccc(CO)cc1`, for which the result was inactive.

Consider `CCCCCCCCCCCC#N`, for which the result was inactive.

`CCCC[N+](CCCC)(CCCC)CCCC`: the result was inactive.

With `[Cd+2].[Cl-].[Cl-]`, the result was inactive.

On to `CNC(=O)Oc1cc(C)c(SC)c(C)c1`, for which the outcome was inactive.

As to `O=c1[nH]c(Cl)c(Cl)cc1Cl`, the result was inactive.

For `CC(C)(C)C(=O)CCl`, the result was inactive.

With `O=S(=O)(c1ccccc1)c1ccccc1`, the result was inactive.

For the molecule `Oc1cc(Cl)ccc1Cl`, the result was inactive.

In the case of `O=[N+]([O-])O`, the result was inactive.

For `O=C(O)CCCc1ccc(N(CCCl)CCCl)cc1`, the AC50 is 20 µM (active) and 10.3 µM (active).

Take `COCC(=O)N(c1c(C)cccc1C)N1CCOC1=O`: the result was inactive.

On to `Oc1ccc(C2(c3ccc(O)cc3)c3ccccc3-c3ccccc32)cc1`, for which the AC50 is 15.9 µM (active) and 15.6 µM (active).

With `CCCOC(=O)c1ccccc1C(=O)OCCC`, the result was inactive.

As to `COC(C)(C)CCC[C@H](C)C/C=C/C(C)=C/C(=O)OC(C)C`, the AC50 was 33.3 µM (active).

As for `O=P1(NCCCl)OCCCN1CCCl` (configuration not stated), the outcome was inactive.

Take `O=C(CCl)c1ccccc1`: the AC50 was 14 µM (active).

Take `O=c1c2ccccc2c(=O)c2c1cc(Cl)c1[nH]c3c([nH]c12)c(Cl)cc1c(=O)c2ccccc2c(=O)c13`: the outcome was inactive.

For `N#CCCCCC#N`, the outcome was inactive.

For `Clc1ccc(-c2ccccc2)cc1`, the result was inactive.

On to `CC(C)(C)C(O)C(Oc1ccc(-c2ccccc2)cc1)n1cncn1` (configuration not stated), for which the outcome was inactive.

Regarding `C=CC(=O)OCC(CC)CCCC` (configuration not stated), the outcome was inactive.
